Screens from PubChem.
TDP1 cell noCPT: qHTS for Inhibitors of human tyrosyl-DNA phosphodiesterase 1 (TDP1): qHTS in cells in absence of CPT; 420,000 compounds, 15% hits; DT40 Tdp1-/- hTDP1 cells, no CPT, ATP luminescence, 48 h; Potency, µM (series often up to 46.2 µM), for the others: at the top dose activity change, negative = growth inhibition, most hits filed as inhibitors; note: potency is the fitted concentration of half-maximal effect; % is set by controls: 0 for no effect and ±100 for the full control effect; nearly all actives have a fitted effect of over 55% in size
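A cellular qHTS used chicken DT40 cells lacking endogenous Tdp1 but carrying stably transfected human TDP1. Compounds were applied without camptothecin, and cell growth kinetics were judged by ATP-dependent luminescence after ≥48 hr.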
IL1B secr inh: inhibitors of inflammasome signaling (IL-1 beta secretion); AID 743279; THP-1 LPS/ATP IL-1B secretion, AlphaLISA, 16 h; active compounds read low; activity change, % at 57.5 µM; 360,000 compounds, 4.7% hits; in the data active = activity change below about -50%; inconclusive = mostly about -30% to -49%; note: % is set by controls: 0 for no effect and ±100 for the full control effect
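Secreted IL-1B measured by AlphaLISA bead assay after 16 h compound exposure of THP-1 cells; compounds (final up to 57.5 uM) added 1 h before LPS (250 ng/mL) and ATP (1.25 mM) stimulation; lower signal means less secretion.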
HepG2 tox: kills HepG2 cells in TGF-b inhibitor counter-screen. HepG2 CAGA-GFP viability, ATP luminescence, 18 h. Potency, µM (top dose mostly 46.1 µM), without a hit: top-dose activity change, negative = cytotoxicity, most hits filed as cytotoxic. 410,000 compounds, 0.76% hits. AID 588856; note: potency is the fitted concentration of half-maximal effect
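HepG2 CAGA-GFP cells (1000/well, DMEM with 1% FBS) received compound, then TGF-beta at 500 pg/mL final, and were incubated 18 hours at 37 degrees C. Viability was read by CellTiter-Glo luminescence. Media-only wells were set as complete cell-killing and DMSO as no toxicity.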
TGFb inhibitor: TGF-b pathway inhibition. 410,000 compounds, 1.2% hits. HepG2 CAGA-GFP TGF-b/SMAD3 reporter, GFP fluorescence, 18 h; TGF-beta stimulated, 500 pg/mL final. Potency, µM (titrated, usually from 46.1 µM), inactives show top-dose activity, negative = inhibition, actives largely listed as inhibitors; note: potency is the fitted concentration of half-maximal effect; % is set by controls: 0 for no effect and ±100 for the full control effect; nearly all actives have a fitted effect of over 65% in size
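Per well, imaged GFP fluorescence of HEPG2 CAGA-GFP cells gives the signal; cells get compound, then TGF-beta (500 pg/mL final), 18 h at 37 degrees C; %Activity versus -TGF-beta and +DMSO controls.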
TDP1 cell CPT: growth inhibition of DT40 Tdp1-/-;hTDP1 cells with camptothecin (screen for TDP1 inhibitors) | AID 686979 | Potency, µM (doses to about 46.2 µM), for inactives: at the top dose activity change, negative = growth inhibition, hits mostly inhibitors | 420,000 compounds, 12% hits | chicken DT40 Tdp1-/-;hTDP1 cells + 20 nM CPT, ATP luminescence, 48 h; note: potency is the fitted concentration of half-maximal effect; % is set by controls: 0 for no effect and ±100 for the full control effect; nearly all actives have a fitted effect of over 55% in size
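Cell growth measured by CellTiter-Glo luminescence after a minimum 48 h, 37 C compound exposure with 20 nM CPT in Tdp1-knockout DT40 cells stably expressing hTDP1, seeded 400/well; qHTS titration format.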
TDP1 inh: inhibitors of human tyrosyl-DNA phosphodiesterase TDP1; 350,000 compounds, 0.28% hits; Q9NUW8; Potency, µM (titrated, usually from 130 µM), for inactives: top-dose activity change, negative = inhibition, usual class: inhibitors; AID 485290; recombinant TDP1, AlphaScreen DNA substrate cleavage; note: potency is the fitted concentration of half-maximal effect; % is set by controls: 0 for no effect and ±100 for the full control effect; nearly all actives have a fitted effect of over 40% in size
Target sequence (Q9NUW8 whole entry, looked up): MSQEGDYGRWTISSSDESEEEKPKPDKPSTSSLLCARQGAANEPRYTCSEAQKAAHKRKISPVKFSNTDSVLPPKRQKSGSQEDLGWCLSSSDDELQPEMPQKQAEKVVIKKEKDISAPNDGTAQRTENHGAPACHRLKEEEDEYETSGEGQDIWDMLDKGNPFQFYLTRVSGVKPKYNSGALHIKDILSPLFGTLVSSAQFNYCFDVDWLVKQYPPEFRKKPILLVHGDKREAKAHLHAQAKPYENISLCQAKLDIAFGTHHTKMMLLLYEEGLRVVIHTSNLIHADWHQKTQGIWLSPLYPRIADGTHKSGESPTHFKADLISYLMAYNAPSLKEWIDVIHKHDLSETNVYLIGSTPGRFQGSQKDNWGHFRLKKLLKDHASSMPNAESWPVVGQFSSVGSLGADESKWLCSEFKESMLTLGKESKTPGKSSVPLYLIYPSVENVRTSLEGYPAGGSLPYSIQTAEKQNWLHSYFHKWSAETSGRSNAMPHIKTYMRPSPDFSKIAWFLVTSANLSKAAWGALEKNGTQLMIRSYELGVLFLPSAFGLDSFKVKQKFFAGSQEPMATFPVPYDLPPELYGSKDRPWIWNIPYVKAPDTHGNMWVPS
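Recombinant E. coli-expressed Tdp1 (1 nM) preincubated with compound 15 min at RT, then 5'-biotin/3'-phosphotyrosine-FITC DNA substrate (15 nM) added for 5 min. AlphaScreen beads (10 ug/ml) added, 10 min RT; tyrosine-FITC cleavage read as signal loss.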
Active calls of the source: *; [ ] = dose if it differs, or a comment. The list is not random: actives were taken first. Their share in the collection is about 19%. Unless noted, calls come from the whole dose curve; as a rule, active = well fitted curve in the direction sought with a large enough effect; inconclusive = small, poorly fitted or top-dose-only effect, or another doubt; inactive = no such curve, though single readings can be large; an effect the other way counts as inactive or inconclusive.

Screening Cc1cccc(N2CCN(C(c3ccccc3)c3nnc(-c4ccccc4F)o3)CC2)c1C (centres undefined) returned TDP1 cell noCPT 23.1µM*, HepG2 tox -14.6%, TGFb inhibitor -29.6%, TDP1 cell CPT 14.6µM* and TDP1 inh -2.1%[12.3 µM].
Screening CCCCCC(=O)CC[C@@H]1[C@@H](C/C=C\CCCC(=O)O)[C@@H](O)C[C@H]1O returned TDP1 inh 3.7%.
Screening COC1=CC(=O)C[C@@H](C)[C@]12Oc1c(Cl)c(OC)cc(OC)c1C2=O returned TDP1 cell noCPT 16.8µM*, IL1B secr inh -2.3, HepG2 tox -4.5%, TGFb inhibitor 14.6%, TDP1 cell CPT inconclusive and TDP1 inh 9.6%[56.1 µM].
Oc1cccc2oc(=S)[nH]c12 was read as TDP1 cell noCPT -10.2%, IL1B secr inh 7.5, HepG2 tox 11.3%, TGFb inhibitor -4.8% and TDP1 cell CPT -6.4%.
`Cc1ccc(CN2C(=O)C3(c4ccccc42)N(c2cccc(C(F)(F)F)c2)C(=O)CS3(=O)=O)cc1` (centres undefined) gave TDP1 cell noCPT inconclusive, HepG2 tox -24.4%, TGFb inhibitor 1.6%, TDP1 cell CPT inconclusive and TDP1 inh 3.2%.
CCOC(=O)N1CCN(Cc2nc3cc(NC(=O)c4ccccc4Cl)ccc3n2C(C)C)CC1 was read as TDP1 cell noCPT 1.46µM*, HepG2 tox -28.7%, TGFb inhibitor inconclusive, TDP1 cell CPT 1.46µM* and TDP1 inh 0.5%.
For O=C(Nc1nc(-c2ccc(Oc3ccccc3)cc2)cs1)C1=COCCO1 the results were TDP1 cell noCPT 11.6µM*, IL1B secr inh 7.9, HepG2 tox -2.7%, TGFb inhibitor inconclusive, TDP1 cell CPT inconclusive and TDP1 inh 5.3%.
`C#CCOCCOCCOCCNc1nc(N2CCN(C(=O)CCCCCCCCCCNC(=O)Cn3cc(C[C@@H](C)O)nn3)CC2)nc(N2CCN(C(=O)CCCCCCCCCCNC(=O)[C@@H](CCSC)n3cc(CCO)nn3)CC2)n1` gave TDP1 cell noCPT 10.3µM*, IL1B secr inh 1.7, HepG2 tox 4.4%, TGFb inhibitor 8.3%, TDP1 cell CPT inconclusive and TDP1 inh 1.1%.
COc1ccc(NC(=O)C(C)N(C)Cc2ccc3ccccc3c2)cc1 (centres undefined) was read as TDP1 cell noCPT 13µM*, IL1B secr inh inconclusive, HepG2 tox -36.8%, TGFb inhibitor -20.2%, TDP1 cell CPT inconclusive and TDP1 inh 1.9%[0.0935 µM].
For Cc1ccc(C)c(N2CCN(Cc3csc(C)c3C)CC2)c1 the results were TDP1 cell noCPT 14.6µM*, HepG2 tox -41.1%, TGFb inhibitor inconclusive, TDP1 cell CPT inconclusive and TDP1 inh 5.1%.
Screening Cc1ccc2nc(N(Cc3cccnc3)C(=O)CCOc3ccccc3)sc2c1 returned TDP1 cell noCPT inconclusive, HepG2 tox 4.6%, TGFb inhibitor 2.3%, TDP1 cell CPT inconclusive and TDP1 inh 0.0%.
COc1ccc(OC)c(Nc2sc(C(=O)c3ccccc3)c(N)c2S(=O)(=O)c2ccccc2)c1 was read as TDP1 cell noCPT inconclusive, HepG2 tox 4.7%, TGFb inhibitor -3.6%, TDP1 cell CPT -4.8% and TDP1 inh -2.5%.
`O=C(CCC(=O)OCC(=O)c1cccc([N+](=O)[O-])c1)Nc1cccc(Cl)c1Cl` gave TDP1 cell noCPT -1.1%, IL1B secr inh 12.9, HepG2 tox -0.1%, TGFb inhibitor 19.7%, TDP1 cell CPT 15.0% and TDP1 inh -9.9%.
CCCN(CCC)C(=O)Cn1c(SCc2cccc(F)c2)nc2cccnc21 was read as TDP1 cell noCPT inconclusive, HepG2 tox -32.1%, TGFb inhibitor -38.2%, TDP1 cell CPT inconclusive and TDP1 inh 8.7%.
